Rtt109 HAT inh = C. albicans Rtt109 histone acetyltransferase inhibition. Q5AAJ8. hit rate 0.16% among 330,000. purified Rtt109/Vps75, ThioGlo CoA-SH fluorescence, 4 h. inhibition, % at 34.9 µM;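 active means inhibition of at least 50% in every replicate; inconclusive means best replicate reaches 50% inhibition but some replicates fall short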
Rce1 inh = blocks yeast Ras-converting enzyme. yeast membranes, quenched prenylated peptide cleavage fluorescence. hit rate 0.27% among 290,000. Q03530. calls only;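 active means fall in fluorescence gain of 50% or more versus controls, with final raw signal at or below 3038400; inconclusive means same 50% fall but final raw signal above 3038400; inactive means fall in fluorescence gain under 50%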;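 further: plate controls were neutral control wells for no effect and wells lacking membranes for full effect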
ALR inh = human ALR oxidase inhibition via reduced H2O2; P55789; purified ALR, DTT oxidation, H2O2 HRP-luminol luminescence; inhibition, % (concentration not given with the values); hit rate 3.8% among 290,000; AID 485317;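 active means mean replicate inhibition above about 79%, with every replicate also reaching it, limit read from the data; inconclusive means only one of the two criteria met; inactive means mean below limit and not every replicate reaching it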
Target sequence (P55789 whole entry, looked up): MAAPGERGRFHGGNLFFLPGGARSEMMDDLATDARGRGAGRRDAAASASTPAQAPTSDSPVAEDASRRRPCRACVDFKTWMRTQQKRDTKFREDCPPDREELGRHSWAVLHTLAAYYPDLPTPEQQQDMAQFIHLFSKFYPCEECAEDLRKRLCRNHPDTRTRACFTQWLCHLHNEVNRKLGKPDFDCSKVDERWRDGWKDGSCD
Efflux pump mplx = blocks antifungal efflux pumps in multiplex yeast assay; S. cerevisiae Candida pump triplex, Nile Red efflux; inhibition, % at 10 µM; hit rate 0.44% among 330,000;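 active means plate passing quality check with inhibition over a set limit, or well fluorescence over plate mean plus 4 SD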;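 further: Nile Red retained in pooled yeast measured as flow cytometry median fluorescence; 0% = buffer negative control and 100% = Enniatin B positive control; higher means more Nile Red kept so more efflux inhibition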
GRK2 inh = human GRK2 inhibition via aptamer displacement; P25098; bead flow cytometry, FAM-aptamer displacement from GRK2; inhibition of aptamer binding, % at 10 µM; hit rate 0.59% among 330,000;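 active means inhibition of aptamer binding above 40%, roughly 3 SD of noise, on plates passing a quality check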;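 further: median bead fluorescence of bound FAM aptamer so fluorescent compounds give negative values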
HDAC3 inhib = inhibitors of human histone deacetylase 3; O15379; recombinant HDAC3, fluorogenic peptide/trypsin coupled, fluorescence; inhibition, % at 8.3 µM; hit rate 0.15% among 320,000; AID 2718; in the data active means inhibition above about 26%, passing the limit was not always enough; inconclusive means no clear call, values can overlap the other calls
Active calls of the source: *; i = inactive; ? = inconclusive; · = not tested or not shown. A selection: hits, their analogues and other compounds. The true share with any hit is near 4.5%.

SMILES | Rtt109 HAT inh | Rce1 inh | ALR inh | Efflux pump mplx | GRK2 inh | HDAC3 inhib
CCOc1ccc(N(CC(=O)Nc2nccs2)S(=O)(=O)c2c(C)[nH]c(=O)[nH]c2=O)cc1 | -5.8 | i | · | -0.1 | 13.0 | -2.3
O=C(O)CSc1c(-c2ccccc2)[nH]c2ccccc12 | -3.7 | i | 97.5* | 0.1 | 2.0 | -0.5
CN(CC(=O)Nc1ccc(F)cc1)C(=O)CSc1nnc(Cc2ccccc2)o1 | 1.2 | · | · | 0.0 | 0.0 | -1.9
CCCC(=O)Nc1ccc(Cc2ccc(NC(=O)CCC)c(C(=O)O)c2)cc1C(=O)O | 8.1 | i | -0.4 | 0.0 | 0.0 | -2.1
CC1CCCC(NC(=O)COC(=O)CSc2ccc3ccccc3c2)C1C (stereo not drawn) | · | i | 99.0* | -0.1 | 3.0 | 18.9
COc1ccc(-c2nc3ccccc3c(=O)n2CCCn2ccnc2)cc1 | -4.9 | i | -15.4 | 0.0 | 1.0 | 4.6
O=C(CSc1ccc(Cl)cc1)NNC(=O)c1ccco1 | -3.8 | i | 0.7 | -0.1 | 0.0 | -3.0
COC(CNC(=O)c1cn(C)c2ccc(S(=O)(=O)N(C)C3CCCCC3)cc2c1=O)OC | 8.1 | i | 2.1 | 0.3 | 2.0 | -0.9
C=C(C)C(=O)Nc1cccc(C2=NOC3(C2)C[C@@H](C(N)=O)N(C(=O)C2(C)CC2)C3)c1 (stereo partly drawn) | -9.7 | i | · | 0.1 | 91.0* | -4.5
COc1ccc(S(=O)(=O)Nc2ccc(O)c3ccccc23)cc1 | 15.6 | i | 88.8* | 0.1 | 0.0 | 9.7
O=C(NCCc1ccco1)C(=O)NCC1OCCCN1S(=O)(=O)c1ccccc1 (stereo not drawn) | -2.1 | i | -7.4 | 0.1 | 2.0 | 2.7
O=C(O)CCN1C(=O)/C(=C2\C(=O)N(Cc3ccccc3Cl)c3ccccc32)SC1=S | 3.0 | i | -11.8 | 0.1 | 7.0 | 2.2
COc1ccc(COC(=O)c2ccc(Br)c(S(=O)(=O)N3CCOCC3)c2)cc1F | 5.7 | i | -0.3 | 0.3 | 0.0 | 4.6
C=CCNC(=O)c1c(CS(=O)(=O)c2ccccc2)noc1C(=O)NCc1ccccc1 | 2.7 | · | -1.7 | 0.0 | 0.0 | 4.2
COc1ccc(-n2cnc3cc(NCc4cccs4)ccc32)cc1 | 17.1 | i | 95.4* | 0.0 | 0.0 | 0.4
CC1(C)CC(=O)C(C(C2=C(O)CC(C)(C)CC2=O)c2ccc(Br)s2)C(=O)C1 (stereo not drawn) | 1.7 | i | 98.0* | -0.1 | 6.0 | 6.6
O=C(CCl)Oc1ccc2occ(C(=O)c3cccs3)c2c1 | 1.8 | i | 97.3* | -0.1 | 3.0 | 3.6
Cn1cc(C=O)c2cc(F)ccc21 | 0.6 | · | -7.3 | 0.1 | 0.0 | 1.0
CCC(=O)Nc1ccc(SC#N)cc1C | 5.8 | i | 98.4* | 0.0 | 2.0 | 3.1
N#C/C(=C\c1cccnc1)C(=O)Nc1ccc(C(=O)O)cc1 | 11.2 | i | 54.0 | 0.1 | 0.0 | 6.2
CCCCOc1ccc(-c2c(C#N)c(N)[nH]c(=S)c2C#N)cc1 | · | i | 87.9* | 0.1 | 0.0 | -2.0
O=[N+]([O-])c1ccc(NN=CCCc2ccccc2)nc1 | -8.2 | · | · | · | · | ·
O=C(NCC(=O)N1CCN(c2ccccc2F)CC1)c1ccc(Br)o1 | 11.1 | i | 6.5 | 0.1 | 3.0 | -2.0
Cc1nnc(SCC(=O)Nc2ccc3c(c2)OCO3)[nH]c1=O | 1.2 | i | 36.2 | 0.0 | 2.0 | -3.9
Nc1c(-c2ccccc2)c(CSc2nc3ccccc3[nH]2)nn1-c1cccc(Cl)c1 | -3.2 | i | 90.6* | -0.1 | 0.0 | -0.8
SMILES | Rtt109 HAT inh | Rce1 inh | ALR inh | Efflux pump mplx | GRK2 inh | HDAC3 inhib
COc1cc(C(=O)OCC(=O)Nc2ccc(N3CCOCC3)cc2)ccc1OCC(C)C | -9.3 | i | -0.3 | 0.0 | 0.0 | 4.4
COc1cc(/C=C/C(=O)Nc2ccncc2)cc(OC)c1OC | 5.6 | i | 85.2* | 0.3 | 0.0 | -10.3
CCNC(=S)NNc1nncc2ccccc12 | -4.2 | i | 98.6* | -0.1 | 0.0 | 2.2
COc1ccc(/C=C/C(=O)c2ccc(O)cc2)cc1CN1CCOCC1 | 14.5 | i | -14.6 | 0.8 | 0.0 | 4.8
CC[C@@H](C)[C@H](NC(=O)Cc1c(C)c2cc3c(C)coc3c(C)c2oc1=O)C(=O)O | 11.4 | i | 97.7* | -0.2 | 0.0 | -1.9
CCNC(=O)C1CCCc2c1[nH]c1ccc(Cl)cc21 (stereo not drawn) | 12.2 | i | 52.3 | -0.1 | 7.0 | -3.4
O=c1[nH]n2c(=O)c3c([nH]c2c1N=Nc1cccc(C(F)(F)F)c1)CCCC3 | -6.1 | i | 96.6* | 0.1 | 1.0 | 12.7
